Assay results published in PubChem BioAssay (NCI).
About 83,000 compounds went through this panel and 20% of them were active in at least one assay; those are over-represented in the sample as a whole.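 Compound tested at a single concentration for 48 hours in 96-well plates; a percent growth value below 10 was scored as active.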 The source made the active and inactive calls.

tested on: MDA-MB-468 breast; experiment: NCI-60 one-dose screen, 48 h (100 = growth as untreated, 0 = no growth, -100 = all killed); conditions: 10 µM unless noted

Question: `O=S(=O)(NCCCNc1nccc(-c2[nH]c(-c3ccccc3)nc2-c2ccc(Cl)c(O)c2)n1)c1cccc2ccccc12` was tested. Which growth did it give?
Answer: 36.7% (inactive)

Question: For `CCC(C)NCc1ccccc1` (stereo not given), which growth is on record?
Answer: 100% (inactive)

Question: Which growth does the source give for `C[n+]1c2ccccc2nc2ccc(NCCO)cc21` here?
Answer: 94% (inactive)

Question: Which growth does the source give for `CCOC(=O)c1c(C)nc2c(c1N)/C(=C/c1ccc(OC)cc1)C(=O)N2Cc1ccccc1` here?
Answer: 66.7% (inactive)

Question: Which growth does the source give for `COc1ccc([C@@H]2[C@@H](O)C(=O)N2c2cc(OC)c(OC)c(OC)c2)cc1F` here?
Answer: -3.08% (active)

Question: How did the growth turn out when `CCn1c(-c2cc3c([nH]c4ccccc43)c(-c3cccc(O)c3)n2)n[nH]c1=S` was run?
Answer: 16.1% (inactive)

Question: `N#CC(=C1C=CC(=NO)C=C1)c1ccccc1` was tested. Which growth did it give?
Answer: 13.8% (inactive)

Question: How did the growth turn out when `O=C(NN1C(=O)CSC1c1ccc(Cl)cc1)c1[nH]c2ccc(F)cc2c1-c1ccccc1` (stereo not given) was run?
Answer: 69.3% (inactive)

Question: How did the growth turn out when `CC(=O)CCS(=O)c1ccccc1` (stereo not given) was run?
Answer: 104% (inactive)

Question: Which growth does the source give for `O=c1nc(NO)[nH]c(=O)n1Cc1ccc(F)cc1` here?
Answer: 107% (inactive)

Question: How did the growth turn out when `CCCC(=O)NC(c1cccnc1)c1cc(C)c2cccnc2c1O` (stereo not given) was run?
Answer: 19.8% (inactive)

Question: How did the growth turn out when `CCOC(=O)Nc1nn[nH]n1` was run?
Answer: 101% (inactive)

Question: For `COc1cc(CNCCN2C(=O)c3ccc4c5c(ccc(c35)C2=O)C(=O)N(CCNCc2cc(OC)c(OC)c(OC)c2)C4=O)cc(OC)c1OC`, which growth is on record?
Answer: -91.6% (active)

Question: With `CC(C)(C)c1ccc(C(=O)Nc2sc3c(c2C(N)=O)CC/C(=N\O)C3)cc1` as the compound, how does the growth read?
Answer: 2.17% (active)

Question: With `CCN(CC)c1ccc2cc(C(Nc3ccc(Cl)cc3)c3nnnn3C(C)(C)C)c(=O)oc2c1` (stereo not given) as the compound, how does the growth read?
Answer: 109% (inactive)
